# From PubChem
# SRC1 TRFRET art – TR-FRET artefact, counter-screen to PPARgamma/SRC-1 agonist assay; TR-FRET detection artefact counter-screen, emission ratio; hits give high values; TR-FRET ratio at 8 µM; hit rate 0.34% among 99,000; AID 1051; in the data active = TR-FRET ratio above about 2300
# SRC3 TRFRET art – flags TR-FRET format artefacts in PPARgamma SRC-3 recruitment agonist screen; TR-FRET artefact counter-screen, PPARgamma/SRC-3 format; hits give high values; TR-FRET ratio at 8 µM; hit rate 0.39% among 99,000; AID 1048; in the data active = TR-FRET ratio above about 2000
# PPARg SRC2 recr – PPARgamma-driven SRC-2 recruitment agonism | P37231 | PPARgamma LBD-SRC-2 recruitment, biochemical | activation, % at 8 µM | hit rate 0.34% among 200,000
# Target sequence (P37231 whole entry, looked up, the tested form may be a part): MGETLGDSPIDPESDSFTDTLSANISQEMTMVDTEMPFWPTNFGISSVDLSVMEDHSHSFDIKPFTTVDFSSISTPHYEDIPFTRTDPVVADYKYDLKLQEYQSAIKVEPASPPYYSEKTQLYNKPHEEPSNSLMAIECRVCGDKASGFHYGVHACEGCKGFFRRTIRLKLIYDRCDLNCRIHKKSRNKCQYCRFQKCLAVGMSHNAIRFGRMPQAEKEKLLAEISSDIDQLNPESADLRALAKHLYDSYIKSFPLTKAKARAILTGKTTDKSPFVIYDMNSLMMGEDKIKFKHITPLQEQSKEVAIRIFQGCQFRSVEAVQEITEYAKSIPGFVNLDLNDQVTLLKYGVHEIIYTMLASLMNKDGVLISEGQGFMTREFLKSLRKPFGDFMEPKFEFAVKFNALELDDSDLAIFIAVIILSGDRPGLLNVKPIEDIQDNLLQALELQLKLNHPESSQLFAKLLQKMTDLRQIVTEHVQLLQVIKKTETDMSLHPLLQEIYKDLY
# PPARg SRC-3 ag – agonists of human PPARgamma SRC-3 coactivator recruitment; P37231; biochemical PPARgamma/SRC-3 coactivator recruitment assay; activation, % at 8 µM; hit rate 0.26% among 200,000; AID 731; in the data active = activation above about 23%
# SRC2 TRFRET art – counter-screen for PPARgamma SRC-2 recruitment agonists: TR-FRET artefact; hits give high values; hit rate 0.4% among 200,000; TR-FRET ratio at 8 µM; AID 1049; in the data active = TR-FRET ratio above about 2000
# PPARg SRC1 recr – agonists of human PPARgamma SRC-1 coactivator recruitment; P37231; PPARgamma-SRC-1 coactivator recruitment biochemical assay; activation, % at 8 µM; hit rate 0.41% among 200,000; AID 631; in the data active = activation above about 19%
# PPARg SRC2 conf – confirmation of agonists of SRC-2 recruitment by human PPARgamma; shares compounds with PPARg SRC-3 ag; biochemical SRC-2 recruitment by PPARgamma; activation, % at 8 µM; hit rate 52% among 790; AID 1297
# PPARg SRC1 conf – confirmation of agonists of SRC-1 recruitment by human PPARgamma; shares compounds with PPARg SRC-3 ag; hit rate 43% among 790; activation, % at 8 µM; PPARgamma–SRC-1 coactivator recruitment biochemical assay; in the data active = activation above about 20%
# PPARg SRC3 ag – confirmation of agonists of SRC-3 recruitment by human PPARgamma. shares compounds with PPARg SRC-3 ag. biochemical PPARgamma-SRC-3 coactivator recruitment, agonist mode. activation, % at 8 µM. hit rate 29% among 790. AID 1301; in the data active = activation above about 24%
# Hits are given with their value; 0 = inactive; - = not tested or not shown. In the library only some 0.9% were active in any assay of this set; here they are far more common. Cut-off read from the data, not from the text of the source, unless noted: active = activation above about 22%; inactive = the rest.
SMILES,SRC1 TRFRET art,SRC3 TRFRET art,PPARg SRC2 recr,PPARg SRC-3 ag,SRC2 TRFRET art,PPARg SRC1 recr,PPARg SRC2 conf,PPARg SRC1 conf,PPARg SRC3 ag
CC(C)c1nnc(N2C(=O)C(O)=C(C(=O)c3cccs3)C2c2ccccc2)s1 (stereo not drawn),2598,2283,31,0,2400,38,0,0,0
CCc1ccc2nc(N3C(=O)c4oc5ccccc5c(=O)c4C3c3ccc(OC)c(OC)c3)sc2c1 (stereo not drawn),0,0,0,0,0,0,-,-,-
COc1cc(C(=O)N/N=c2/sc3ccccc3n2C)cc(OC)c1OC,0,0,0,0,0,0,-,-,-
Nc1nnc(/C=C/c2ccccc2)s1,0,0,0,0,0,0,-,-,-
CCn1c(=S)[nH]c2scc(-c3cccs3)c2c1=O,3314,2804,49,39,2915,52,60,44,39
CCSc1nnc(NC(=O)C(NC(=O)c2ccc(Cl)cc2)C(C)C)s1 (stereo not drawn),0,0,0,0,0,0,-,-,-
CN1/C(=C/c2cc[n+](C)c3ccccc23)C=Cc2ccccc21,2343,2217,42,26,1994,33,0,0,0
COC(=O)c1sc(NC(=O)CSc2nnc(C(C)C)n2C)nc1C,-,-,0,0,0,19,0,0,0
COc1ccc(OC)c(NC(=O)CN(Cc2ccccc2)S(C)(=O)=O)c1,0,0,0,0,0,0,-,-,-
Fc1ccc(-c2nnsc2Sc2ccccn2)cc1,0,6319,145,58,3478,0,34,35,0
Cc1cc(C(=O)CN2C(=O)NC(c3ccccc3)(c3ccccc3)C2=O)c(C)n1Cc1ccccc1,-,-,0,0,0,0,-,-,-
CN1CCN(S(=O)(=O)c2cccc(C(=O)NCc3ccccc3Cl)c2)CC1,0,0,0,0,0,0,-,-,-
CCn1c(=O)cc(SCC(=O)Nc2cc(OC)c(OC)c(OC)c2)c2ccccc21,-,-,55,42,2483,39,40,25,26
Cc1cc(C)n(CCc2nc(-c3ccco3)cs2)n1,-,-,0,0,0,0,-,-,-
O=S(=O)(c1ccccc1)N1CCN(c2nc(-c3cccs3)nc3ccccc23)CC1,0,0,0,0,0,0,-,-,-
Cc1ccc(N2C(=O)CSC2c2cccs2)cc1 (stereo not drawn),-,-,0,0,0,0,-,-,-
NC(=O)Nc1ccc(C(=O)OCC(=O)NC2CCCCC2)cc1,0,0,0,0,0,0,-,-,-
CSc1nc(N)nc(SCC(=O)C23CC4CC(CC(C4)C2)C3)c1C#N,-,-,0,0,0,0,-,-,-
CCOc1ccc(N/C=C/C(=O)c2ccc3ccccc3c2)c([N+](=O)[O-])c1,-,-,0,0,0,0,-,-,-
Cc1cc(C)nc(-n2nc(C)cc2NC(=O)CN2CCCC(C)C2)n1 (stereo not drawn),-,-,0,0,0,20,0,0,0
Brc1cc(Br)c2nc(-c3ccc(N4CCOCC4)cc3)ccc2c1,-,-,22.4,34.6,2276,24.6,24.0,0,0
CN(C)CCCN(C(=O)c1ccc2c(c1)CCCC2)c1nc2c(F)cccc2s1,0,0,0,0,0,0,-,-,-
CC(=O)c1ccc(N2CCN(C(=O)c3ccc(Cn4c(=S)[nH]c5ccc(N6CCOCC6)cc5c4=O)cc3)CC2)cc1,4282,3877,37,35,3627,40,0,0,0
N#Cc1cc2c(nc1SCc1ccccc1)CCCCC2,-,-,35,0,1973,0,37,33,24
Cc1ccc(Cl)cc1-c1ccc(C=Nc2ccc(N3CCOCC3)cc2)o1,2713,2494,37,27,2256,33,47,34,28
SMILES,SRC1 TRFRET art,SRC3 TRFRET art,PPARg SRC2 recr,PPARg SRC-3 ag,SRC2 TRFRET art,PPARg SRC1 recr,PPARg SRC2 conf,PPARg SRC1 conf,PPARg SRC3 ag
COc1ccccc1C(=O)Nc1cccnc1,0,0,0,0,0,0,-,-,-
CSc1ncccc1C(=O)OCC(=O)c1ccccc1Br,0,0,0,0,0,0,-,-,-
CCOC(=O)c1sc(NC(=O)C(C)Sc2nnc(N)s2)nc1C (stereo not drawn),0,0,0,0,0,0,-,-,-
COc1ccc(C2C(C(=O)c3cccs3)=C(O)C(=O)N2c2nnc(C)s2)cc1OC (stereo not drawn),-,-,0,0,0,0,-,-,-
CCN1CCCC1CNC(=O)CSc1cc(=O)n(C)c2cc(Cl)ccc12 (stereo not drawn),-,-,51.7,57.2,2477,50.5,38.9,27.8,26.7
Cc1cc(C)cc(-n2c3nc4ccccc4nc3c3c(=O)n(Cc4ccco4)cnc32)c1,-,-,0,0,0,0,-,-,-
Cc1ccc(C(CC(=O)O)Nc2nc(N3CCOCC3)nc(N3CCOCC3)n2)cc1 (stereo not drawn),0,0,0,0,0,0,-,-,-
O=C(c1cnn2c(C(F)F)cc(-c3ccccc3)nc12)N1CCCc2ccccc21,-,-,0,0,0,0,-,-,-
COc1cccc(C2C=C(c3ccc(Br)s3)Nc3ncnn32)c1OC (stereo not drawn),3079,2570,26.6,0,2137,32.8,57.1,48.0,36.2
COc1ccc(-n2nc3c(c2NC(=O)c2ccc(S(=O)(=O)N4CCOCC4)cc2)CS(=O)C3)cc1 (stereo not drawn),0,0,0,0,0,0,-,-,-
Cc1cc(C)c2nc(NC(=O)[C@@H](NC(=O)c3cccc(S(=O)(=O)N4CCOCC4)c3)C(C)C)sc2c1,0,0,0,0,0,0,-,-,-
COC(=O)c1c(NC(=S)Nc2ccc(CC(=O)O)cc2)sc(C)c1C,0,0,0,0,0,22.4,50.3,36.2,31.1
COc1cc(/C=C/C(=O)OCC(=O)Nc2ccc(C)cc2[N+](=O)[O-])ccc1O,0,0,24.9,0,0,0,0,0,0
Cc1cc2ccccc2n1CCNC(=O)c1ccccc1,-,-,0,0,0,0,-,-,-
CCCC(=O)Nc1nc(C)c(C(C)=O)s1,2803,2466,30,0,2441,35,32,21,0
Cc1cccc(-c2ccc(C=Nc3c(C)n(C)n(-c4ccccc4)c3=O)o2)c1,-,-,30,39,1999,23,0,0,0
Cc1ccc(OCC(=O)N(Cc2ccc(N(C)C)cc2)C2CCS(=O)(=O)C2)cc1 (stereo not drawn),-,-,0,0,0,21,0,0,0
CCOC(=O)c1c(-c2cccs2)csc1NC(=O)CCCC(=O)O,-,-,25,0,2153,0,25,0,0
CSc1cnn(Cc2ccccc2)c(=O)c1SCc1ccccc1,2367,0,30,24,0,0,85,61,57
Cc1ccc(S(=O)(=O)c2c(CO)c(-c3ccccc3)nn2C)cc1,0,0,0,34.4,0,0,0,0,0
Cc1nc2ccc3nc(NC(=O)c4ccco4)sc3c2s1,-,-,0,0,0,23,0,0,0
Cn1c(=O)cc(SCC(=O)NCc2ccco2)c2ccccc21,-,-,36,38,2082,28,33,22,0
COc1ccc(C2C(C(=O)c3cccs3)=C(O)C(=O)N2c2nncs2)cc1 (stereo not drawn),-,-,0,26,0,27,24,0,0
COc1cccc(-c2cc3c(=O)n(-c4ccccc4)c(=S)[nH]c3s2)c1,-,-,31,0,1988,23,0,0,0
